# Shn3 inh set2: reduction of Shn3 3'UTR firefly luciferase signal, primary screen, Schnurri-3 inhibitor project, cell-based, Clone20 osteoblasts, set 2; Clone20 osteoblast Shn3 3'UTR firefly luciferase, 24 h; inhibition, % at 12.5 µM; 360,000 compounds, 0.52% hits; AID 588674, 2011;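 active = mean inhibition of at least 75% with every replicate also reaching 75%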;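 also: 0% = median of neutral control wells and 100% = pilot-screen positive control compound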
# Mdm2 MdmX PPI: inhibitors of human Mdm2-MdmX association, primary screen, cell-based, luminescence, split luciferase, SaOS-2, uHTS; 330,000 compounds, 3% hits; AID 485346, 2010; inhibition, % at 8 µM; Protein Mdm4 (Homo sapiens) + E3 ubiquitin-protein ligase Mdm2 (Homo sapiens), …; SaOS-2 split-luciferase Mdm2/MdmX complementation;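 active = inhibition of at least 50% at 8 µM in the primary screen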
# Jurkat NFkB inh: inhibitors of induced NF-kB luciferase reporter, primary screen, TCR NF-kB activation inhibitor project, cell-based, luminescence, uHTS. Jurkat, PMA/ionomycin-induced NF-kB luciferase reporter. inhibition, % at 4 µM. 330,000 compounds, 0.53% hits; in the data active = inhibition above about 50%
# 697 NFkB inh: inhibitors of PMA/ionomycin-induced NF-kB reporter, 697 cells, primary screen, B-cell NF-kB inhibitor project, cell-based, luminescence, uHTS | 697 B-cell NF-kB luciferase reporter, 16 h | inhibition, % at 4 µM | 330,000 compounds, 0.33% hits; in the data active = inhibition above about 35%
# Gli-Sufu block: Gli-Sufu pathway antagonists, primary screen, luciferase luminescence, Sufu-KO-LIGHT cells, uHTS | Sufu-KO-LIGHT fibroblasts, Gli luciferase reporter luminescence | inhibition, % at 5 µM | 340,000 compounds, 0.74% hits | AID 588413, 2011;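 active = inhibition above about 55%, limit read from the data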;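 also: 0% = DMSO-treated cells and 100% = wells with medium but no cells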
# 697 NFkB conf: PMA/ionomycin-induced NF-kB reporter inhibitors, 697 retest, confirmation, B-cell NF-kB inhibitor project, cell-based, luminescence, single concentration | shares compounds with 697 NFkB inh | 697 B-cell NF-kB luciferase, 16 h | inhibition, % at 4 µM | 2,000 compounds, 35% hits | AID 449746, 2010; in the data active = inhibition mostly above about 28%, no sharp cut-off; inactive = mostly below about 22%
# The depositor's hits bear a star; i = inactive; · = not tested or not shown. Hits are enriched below; roughly 3.8% of the tested compounds scored in any of these assays.
SMILES,Shn3 inh set2,Mdm2 MdmX PPI,Jurkat NFkB inh,697 NFkB inh,Gli-Sufu block,697 NFkB conf
CN(C)c1ccc(C(CNC(=O)c2ccco2)N2CCCC2)cc1 (centres undefined),-52.2,12.1,-6.4,-2.7,-6.4,·
CCn1c(CN2CCN(c3ccc(Cl)cc3)CC2)nc2ccccc21,-0.2,26.5,13.1,45.8*,5.8,51.1*
Cc1ccc(-c2nsc3c(N4CCC(C(N)=O)CC4)ncnc23)cc1,-135.1,-66.8,-91.5,77.6*,-0.6,53.3*
CN(C)S(=O)(=O)c1ccc(N2C(=O)CC2(/C=C/c2ccccc2)C(=O)NC2CCCC2)cc1 (centres undefined),23.9,15.4,6.2,-8.7,10.4,·
Cc1cc(OCC(=O)NCCCN2CCOCC2)c2c(C)c(C)c(=O)oc2c1,6.8,8.0,-7.3,25.6,4.1,·
CCCCCc1nnc(NC(=O)C2=COCCO2)s1,-74.0,-55.5,-43.3,-118.6,-59.8,·
CC(C)(C)c1ccc(C(=O)NCCOc2ccccc2)cc1,23.0,43.4,-111.9,-325.2,42.1,-281.2
COc1ccc(-c2[nH]nc3oc(=O)cc(C)c23)cc1,-20.8,-10.1,3.6,35.5*,3.6,7.4
COc1cc(C(=O)Nc2ccc(C(=O)c3cccs3)cc2)cc(OC)c1OC,27.4,16.6,22.3,36.5*,20.0,6.5
CC(C)C1CC(CCN2CCCCC2)(c2ccccc2)CCO1 (centres undefined),12.6,17.7,-0.6,3.2,15.6,·
Cc1cc2c(C)c(C)c(=O)[nH]c2cc1N,-19.8,29.4,2.2,35.7*,10.0,18.4
O=C(Nc1ccc(Oc2ncnc3cc(Cl)ccc23)nc1)c1ccc(F)cc1,·,9.1,-2.8,0.4,-13.8,·
O=C1/C(=C/c2ccccc2)Nc2ccccc21,-11.8,-15.5,6.2,4.4,7.1,·
O=C(c1cc(-c2ccc(Cl)cc2Cl)on1)N1CCOCC1,12.2,-25.0,-122.8,-293.4,-125.6,-186.1
Cc1nc(Nc2c(Cl)cccc2Cl)sc1C(=O)Nc1ccccc1,-8.3,24.3,6.2,37.0*,0.0,36.2*
Cc1nnc(-c2ccc(N3CCOCC3)c([N+](=O)[O-])c2)o1,-7.7,4.3,-7.6,12.6,-1.6,·
COc1ccccc1/C=C1\SC(=S)N(CCC(=O)Nc2nnc(C)s2)C1=O,22.0,31.0,9.6,51.4*,-8.6,29.1*
CCOc1ccc2[nH]c3c(N4CCN(c5ccccn5)CC4)ncnc3c2c1,9.3,33.2,0.3,45.1*,44.0,27.0
O=C(NCC(=O)N1CC=C(c2ccccc2)CC1)c1ccc(OC(F)F)cc1,15.5,15.4,0.5,-2.7,18.1,·
Nc1ncnc2c1ncn2[C@H]1C[C@H](O)[C@@H](CO)O1,7.9,-13.2,-0.1,17.5,-4.2,·
O=C(Nc1nc2nc(-c3ccccc3)cc(-c3ccccc3)n2n1)c1ccco1,·,37.3,7.7,46.8*,-4.3,30.4*
CCOc1ccccc1NC(=O)C(=O)N/N=C/c1ccc([N+](=O)[O-])cc1,-10.9,20.9,2.0,39.3*,36.3,19.8
CNC(=S)N/N=C/c1cn(CCOc2cccc(OC)c2)c2ccccc12,30.3,32.0,-8.2,39.5*,9.7,-10.9
Cc1nn(C)c(C)c1CN(C)S(=O)(=O)c1ccc(F)cc1,29.2,13.1,15.2,-14.5,2.7,·
CO[C@@]12[C@@H]3N[C@@H]3CN1C1=C(C(=O)C(N)=C(C)C1=O)[C@@H]2COC(N)=O,25.6,·,·,·,35.5,·
O=C(CCCN1C(=O)/C(=C/c2ccccc2Cl)SC1=S)NNC(=O)c1ccc(Cl)cc1,-17.7,42.4,19.4,60.8*,17.2,52.1*
CC1=CC(C)(C)Nc2ccc(OC(=O)C(Cc3ccccc3)N3C(=O)c4ccccc4C3=O)cc21 (centres undefined),29.6,0.6,-5.3,65.9*,9.3,49.5*
COc1cccc(-c2sc3ccc(OC)cc3c2C#CC2(O)CCCCC2)c1,19.5,20.5,-21.5,-4.5,-4.8,·
Cc1nc(/C=C/c2ccccc2)[nH]c(=O)c1-c1ccccc1,-86.8,-10.1,6.4,-253.7,-106.2,-162.8
COc1ccc(/C(N)=N/OC(=O)CCC2CCCC2)cc1OC,-32.7,-7.4,-11.5,-1.4,-7.1,·

# Source: PubChem BioAssay (several laboratories)
